The source of these data is the supplement of paper PMC11732987, “Enantioselective OTUD7B fragment discovery through chemoproteomics screening and high-throughput optimisation” (Communications Chemistry, 2025).

Common to all, as to assay: log2 ratio of Biotin-Ahx-Ub-VS probe labelling (fragment/DMSO); higher = less target engagement (more negative = stronger competition), active = hit call of the paper (q ≤ 0.05, log2 ratio ≤ -1)
What all share (conditions): compound concentration: 200 uM; treatment time: 3 h

The target in one test is T1, USP42 (UniProt Q9H9J4).
T1 sequence (whole entry): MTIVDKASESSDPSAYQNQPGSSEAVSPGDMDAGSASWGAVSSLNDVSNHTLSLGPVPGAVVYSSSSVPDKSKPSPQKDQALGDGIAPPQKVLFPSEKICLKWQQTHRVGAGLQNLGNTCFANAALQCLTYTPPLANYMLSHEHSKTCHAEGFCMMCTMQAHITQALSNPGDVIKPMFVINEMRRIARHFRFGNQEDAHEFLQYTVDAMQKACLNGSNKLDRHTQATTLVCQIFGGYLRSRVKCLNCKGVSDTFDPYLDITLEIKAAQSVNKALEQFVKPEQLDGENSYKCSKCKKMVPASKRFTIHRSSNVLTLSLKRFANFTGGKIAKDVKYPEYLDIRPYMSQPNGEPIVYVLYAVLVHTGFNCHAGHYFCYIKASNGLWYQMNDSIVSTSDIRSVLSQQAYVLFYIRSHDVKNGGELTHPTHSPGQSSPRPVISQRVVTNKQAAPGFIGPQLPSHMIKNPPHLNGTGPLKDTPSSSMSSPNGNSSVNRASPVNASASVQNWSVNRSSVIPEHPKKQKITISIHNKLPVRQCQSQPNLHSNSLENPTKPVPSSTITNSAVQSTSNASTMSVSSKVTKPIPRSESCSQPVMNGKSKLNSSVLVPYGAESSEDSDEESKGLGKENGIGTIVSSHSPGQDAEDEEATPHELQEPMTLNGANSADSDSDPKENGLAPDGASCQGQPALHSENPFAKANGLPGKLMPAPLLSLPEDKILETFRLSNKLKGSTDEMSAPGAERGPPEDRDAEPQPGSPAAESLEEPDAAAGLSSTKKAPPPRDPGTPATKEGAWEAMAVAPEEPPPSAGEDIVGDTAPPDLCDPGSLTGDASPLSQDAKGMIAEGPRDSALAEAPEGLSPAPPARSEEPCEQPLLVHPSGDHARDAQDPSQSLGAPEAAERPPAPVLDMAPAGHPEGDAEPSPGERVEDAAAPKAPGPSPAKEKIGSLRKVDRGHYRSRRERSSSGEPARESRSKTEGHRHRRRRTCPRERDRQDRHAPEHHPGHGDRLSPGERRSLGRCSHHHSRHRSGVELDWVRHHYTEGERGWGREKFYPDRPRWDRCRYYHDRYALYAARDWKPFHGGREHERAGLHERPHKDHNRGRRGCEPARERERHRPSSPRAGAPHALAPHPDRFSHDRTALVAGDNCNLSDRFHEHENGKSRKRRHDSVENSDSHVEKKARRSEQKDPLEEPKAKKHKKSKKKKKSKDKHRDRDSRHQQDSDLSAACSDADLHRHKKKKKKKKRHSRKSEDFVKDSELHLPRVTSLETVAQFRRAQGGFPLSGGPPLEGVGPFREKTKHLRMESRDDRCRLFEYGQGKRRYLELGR
The procedure, abridged:
(§1)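 HEK293T lysate, 495 µg per sample in Tris/CHAPS/IGEPAL buffer with protease inhibitors, was treated in triplicate with fragment at 200 µM or vehicle for 3 h and then with Biotin-Ahx-Ub-VS at 0.5 µM final for 1 h. Labelled DUBs were NeutrAvidin-enriched, digested with LysC and trypsin, and run by diaPASEF LC-MS/MS. Spectronaut label-free quantities were global-median-normalised, and values are average log2 fragment/vehicle ratios by unpaired t-test on proteins with ≥2 unique peptides.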

A further test addresses USP46 (UniProt P62068). The procedure, abridged: as §1
A further test has as its target T2, USP47 (UniProt Q96K76).
T2 sequence (whole entry): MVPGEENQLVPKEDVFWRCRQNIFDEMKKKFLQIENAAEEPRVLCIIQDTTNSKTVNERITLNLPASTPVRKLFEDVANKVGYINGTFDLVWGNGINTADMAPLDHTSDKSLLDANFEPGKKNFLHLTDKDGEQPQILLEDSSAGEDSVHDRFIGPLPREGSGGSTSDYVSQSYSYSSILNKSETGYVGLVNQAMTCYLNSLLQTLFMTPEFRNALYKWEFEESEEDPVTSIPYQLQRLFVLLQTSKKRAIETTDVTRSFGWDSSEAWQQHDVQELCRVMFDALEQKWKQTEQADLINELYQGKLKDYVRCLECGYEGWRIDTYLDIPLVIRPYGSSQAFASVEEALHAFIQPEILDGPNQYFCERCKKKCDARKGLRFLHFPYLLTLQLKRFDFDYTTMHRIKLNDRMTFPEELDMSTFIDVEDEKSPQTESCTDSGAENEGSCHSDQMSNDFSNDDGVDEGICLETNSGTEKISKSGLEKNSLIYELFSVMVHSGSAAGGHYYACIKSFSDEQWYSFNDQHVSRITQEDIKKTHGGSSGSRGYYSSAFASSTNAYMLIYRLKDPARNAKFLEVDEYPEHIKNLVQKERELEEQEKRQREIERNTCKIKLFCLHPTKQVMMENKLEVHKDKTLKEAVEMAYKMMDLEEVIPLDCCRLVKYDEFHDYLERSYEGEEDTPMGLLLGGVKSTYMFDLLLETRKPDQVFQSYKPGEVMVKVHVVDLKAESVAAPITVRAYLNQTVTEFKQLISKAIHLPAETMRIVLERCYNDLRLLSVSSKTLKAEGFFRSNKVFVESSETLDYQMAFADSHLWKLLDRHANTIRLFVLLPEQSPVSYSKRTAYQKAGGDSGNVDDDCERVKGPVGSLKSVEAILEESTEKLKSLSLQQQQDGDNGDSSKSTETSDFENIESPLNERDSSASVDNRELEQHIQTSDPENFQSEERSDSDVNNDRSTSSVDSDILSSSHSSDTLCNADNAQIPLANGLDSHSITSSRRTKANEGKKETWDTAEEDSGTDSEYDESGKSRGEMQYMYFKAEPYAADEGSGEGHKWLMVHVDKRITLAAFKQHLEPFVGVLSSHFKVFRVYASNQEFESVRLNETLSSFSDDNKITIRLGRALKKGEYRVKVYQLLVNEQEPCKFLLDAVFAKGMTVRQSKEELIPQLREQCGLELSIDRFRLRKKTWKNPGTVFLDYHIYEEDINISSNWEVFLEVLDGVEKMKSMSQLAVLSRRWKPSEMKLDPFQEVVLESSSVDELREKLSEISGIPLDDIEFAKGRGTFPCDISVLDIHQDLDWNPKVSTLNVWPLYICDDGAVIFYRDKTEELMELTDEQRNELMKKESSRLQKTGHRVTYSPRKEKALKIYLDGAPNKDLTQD
The procedure, abridged:
as §1

A further test concerns the target T3, USP48 (UniProt Q86UV5).
T3 sequence (whole entry): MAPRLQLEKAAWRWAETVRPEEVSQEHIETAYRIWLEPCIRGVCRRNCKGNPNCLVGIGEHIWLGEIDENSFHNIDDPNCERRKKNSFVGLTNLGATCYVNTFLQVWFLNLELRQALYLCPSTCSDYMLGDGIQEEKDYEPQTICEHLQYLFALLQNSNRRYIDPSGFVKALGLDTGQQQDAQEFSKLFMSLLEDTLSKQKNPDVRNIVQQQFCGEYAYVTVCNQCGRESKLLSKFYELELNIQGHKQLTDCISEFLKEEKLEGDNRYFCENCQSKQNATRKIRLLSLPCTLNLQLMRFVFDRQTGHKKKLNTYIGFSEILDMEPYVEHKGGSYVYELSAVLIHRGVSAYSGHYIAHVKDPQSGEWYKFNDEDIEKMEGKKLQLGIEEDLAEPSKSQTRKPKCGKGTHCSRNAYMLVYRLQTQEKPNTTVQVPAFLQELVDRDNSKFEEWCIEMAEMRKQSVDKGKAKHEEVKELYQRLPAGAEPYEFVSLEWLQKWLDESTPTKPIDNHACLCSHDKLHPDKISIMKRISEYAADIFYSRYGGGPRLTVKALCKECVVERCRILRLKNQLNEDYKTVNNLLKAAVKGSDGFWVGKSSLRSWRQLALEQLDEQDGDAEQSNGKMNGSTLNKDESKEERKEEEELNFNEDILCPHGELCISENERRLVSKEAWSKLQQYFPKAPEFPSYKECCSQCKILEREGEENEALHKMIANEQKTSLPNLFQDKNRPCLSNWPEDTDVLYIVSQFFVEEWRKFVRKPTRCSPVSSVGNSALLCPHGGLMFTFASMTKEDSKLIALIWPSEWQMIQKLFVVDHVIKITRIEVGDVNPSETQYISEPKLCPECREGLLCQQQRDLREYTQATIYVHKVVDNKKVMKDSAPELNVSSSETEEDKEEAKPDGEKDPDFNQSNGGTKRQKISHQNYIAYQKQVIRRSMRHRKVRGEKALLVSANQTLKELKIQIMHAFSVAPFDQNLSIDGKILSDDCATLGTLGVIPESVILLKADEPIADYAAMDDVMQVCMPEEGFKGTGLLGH
The procedure, abridged: as §1

For a further test, the target named is T4, USP5 (UniProt P45974).
T4 sequence (whole entry): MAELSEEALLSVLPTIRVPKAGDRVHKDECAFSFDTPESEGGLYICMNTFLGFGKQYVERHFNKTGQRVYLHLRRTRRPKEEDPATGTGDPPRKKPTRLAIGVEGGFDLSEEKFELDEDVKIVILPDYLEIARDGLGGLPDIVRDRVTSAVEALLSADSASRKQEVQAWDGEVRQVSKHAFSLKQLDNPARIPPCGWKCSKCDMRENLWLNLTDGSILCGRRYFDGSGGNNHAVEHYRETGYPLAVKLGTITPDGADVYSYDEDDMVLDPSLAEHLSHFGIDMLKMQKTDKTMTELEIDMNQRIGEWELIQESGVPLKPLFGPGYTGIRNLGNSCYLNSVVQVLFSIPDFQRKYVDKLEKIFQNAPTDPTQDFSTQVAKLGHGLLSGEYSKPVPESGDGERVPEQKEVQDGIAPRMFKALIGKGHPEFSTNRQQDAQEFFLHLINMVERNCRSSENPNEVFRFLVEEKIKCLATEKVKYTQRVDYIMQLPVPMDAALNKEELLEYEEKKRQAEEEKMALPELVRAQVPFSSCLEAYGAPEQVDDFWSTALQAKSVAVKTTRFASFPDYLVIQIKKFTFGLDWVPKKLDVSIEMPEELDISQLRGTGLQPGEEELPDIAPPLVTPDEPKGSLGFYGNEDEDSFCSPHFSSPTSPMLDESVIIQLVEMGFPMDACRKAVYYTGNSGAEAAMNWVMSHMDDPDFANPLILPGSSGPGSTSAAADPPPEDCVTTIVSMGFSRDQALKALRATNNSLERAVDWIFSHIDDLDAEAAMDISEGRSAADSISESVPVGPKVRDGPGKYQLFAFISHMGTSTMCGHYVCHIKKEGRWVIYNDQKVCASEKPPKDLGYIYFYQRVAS
Summed up: as §1

The target of a further test is USP54 (UniProt Q70EL1). The procedure, abridged: as §1
Chain of USP54 (Q70EL1 whole entry): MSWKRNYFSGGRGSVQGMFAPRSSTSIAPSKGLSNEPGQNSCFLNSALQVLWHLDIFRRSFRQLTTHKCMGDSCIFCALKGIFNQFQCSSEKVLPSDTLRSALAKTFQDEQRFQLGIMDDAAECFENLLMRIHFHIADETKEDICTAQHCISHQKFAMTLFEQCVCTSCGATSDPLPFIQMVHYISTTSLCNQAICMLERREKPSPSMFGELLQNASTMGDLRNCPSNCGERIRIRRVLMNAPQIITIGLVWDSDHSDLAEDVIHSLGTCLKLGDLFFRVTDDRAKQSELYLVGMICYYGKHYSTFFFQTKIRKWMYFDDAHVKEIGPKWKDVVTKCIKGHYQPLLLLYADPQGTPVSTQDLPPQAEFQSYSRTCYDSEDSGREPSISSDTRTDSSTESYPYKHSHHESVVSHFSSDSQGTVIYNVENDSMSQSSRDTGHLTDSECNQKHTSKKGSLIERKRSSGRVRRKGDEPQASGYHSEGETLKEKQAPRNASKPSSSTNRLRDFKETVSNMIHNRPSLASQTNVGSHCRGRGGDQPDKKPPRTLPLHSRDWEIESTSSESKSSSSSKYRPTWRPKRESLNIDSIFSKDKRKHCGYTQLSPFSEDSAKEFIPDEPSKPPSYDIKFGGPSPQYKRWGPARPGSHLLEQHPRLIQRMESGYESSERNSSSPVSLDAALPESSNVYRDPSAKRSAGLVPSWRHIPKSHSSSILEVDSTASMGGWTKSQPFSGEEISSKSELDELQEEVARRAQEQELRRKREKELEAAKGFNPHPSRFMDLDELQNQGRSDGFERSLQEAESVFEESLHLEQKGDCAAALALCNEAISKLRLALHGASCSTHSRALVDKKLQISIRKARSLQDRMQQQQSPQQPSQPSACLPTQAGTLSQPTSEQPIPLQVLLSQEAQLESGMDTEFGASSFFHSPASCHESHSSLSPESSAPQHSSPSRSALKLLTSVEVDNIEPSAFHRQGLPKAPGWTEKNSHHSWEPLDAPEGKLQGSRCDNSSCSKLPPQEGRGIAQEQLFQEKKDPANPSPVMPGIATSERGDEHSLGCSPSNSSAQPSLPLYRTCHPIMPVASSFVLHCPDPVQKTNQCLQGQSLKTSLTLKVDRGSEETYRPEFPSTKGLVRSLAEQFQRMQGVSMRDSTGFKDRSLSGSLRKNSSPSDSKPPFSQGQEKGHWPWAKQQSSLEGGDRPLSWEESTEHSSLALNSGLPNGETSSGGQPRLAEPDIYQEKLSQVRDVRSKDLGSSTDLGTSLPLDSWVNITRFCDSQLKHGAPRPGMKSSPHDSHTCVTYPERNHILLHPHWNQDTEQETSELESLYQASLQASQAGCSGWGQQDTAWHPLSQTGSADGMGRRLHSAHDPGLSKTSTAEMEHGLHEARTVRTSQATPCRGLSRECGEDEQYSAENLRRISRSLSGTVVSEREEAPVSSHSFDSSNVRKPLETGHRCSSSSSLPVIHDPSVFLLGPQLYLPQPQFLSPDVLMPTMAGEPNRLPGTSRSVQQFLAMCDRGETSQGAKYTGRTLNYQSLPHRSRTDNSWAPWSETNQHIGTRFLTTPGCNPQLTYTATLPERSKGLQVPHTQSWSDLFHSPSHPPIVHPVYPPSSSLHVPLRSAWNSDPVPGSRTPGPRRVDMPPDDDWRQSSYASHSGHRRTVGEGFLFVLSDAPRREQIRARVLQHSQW
In the next test the target is USP7 (UniProt Q93009). The procedure, abridged: as §1
The target of a further test is T5, USP8 (UniProt P40818).
T5 sequence (whole entry): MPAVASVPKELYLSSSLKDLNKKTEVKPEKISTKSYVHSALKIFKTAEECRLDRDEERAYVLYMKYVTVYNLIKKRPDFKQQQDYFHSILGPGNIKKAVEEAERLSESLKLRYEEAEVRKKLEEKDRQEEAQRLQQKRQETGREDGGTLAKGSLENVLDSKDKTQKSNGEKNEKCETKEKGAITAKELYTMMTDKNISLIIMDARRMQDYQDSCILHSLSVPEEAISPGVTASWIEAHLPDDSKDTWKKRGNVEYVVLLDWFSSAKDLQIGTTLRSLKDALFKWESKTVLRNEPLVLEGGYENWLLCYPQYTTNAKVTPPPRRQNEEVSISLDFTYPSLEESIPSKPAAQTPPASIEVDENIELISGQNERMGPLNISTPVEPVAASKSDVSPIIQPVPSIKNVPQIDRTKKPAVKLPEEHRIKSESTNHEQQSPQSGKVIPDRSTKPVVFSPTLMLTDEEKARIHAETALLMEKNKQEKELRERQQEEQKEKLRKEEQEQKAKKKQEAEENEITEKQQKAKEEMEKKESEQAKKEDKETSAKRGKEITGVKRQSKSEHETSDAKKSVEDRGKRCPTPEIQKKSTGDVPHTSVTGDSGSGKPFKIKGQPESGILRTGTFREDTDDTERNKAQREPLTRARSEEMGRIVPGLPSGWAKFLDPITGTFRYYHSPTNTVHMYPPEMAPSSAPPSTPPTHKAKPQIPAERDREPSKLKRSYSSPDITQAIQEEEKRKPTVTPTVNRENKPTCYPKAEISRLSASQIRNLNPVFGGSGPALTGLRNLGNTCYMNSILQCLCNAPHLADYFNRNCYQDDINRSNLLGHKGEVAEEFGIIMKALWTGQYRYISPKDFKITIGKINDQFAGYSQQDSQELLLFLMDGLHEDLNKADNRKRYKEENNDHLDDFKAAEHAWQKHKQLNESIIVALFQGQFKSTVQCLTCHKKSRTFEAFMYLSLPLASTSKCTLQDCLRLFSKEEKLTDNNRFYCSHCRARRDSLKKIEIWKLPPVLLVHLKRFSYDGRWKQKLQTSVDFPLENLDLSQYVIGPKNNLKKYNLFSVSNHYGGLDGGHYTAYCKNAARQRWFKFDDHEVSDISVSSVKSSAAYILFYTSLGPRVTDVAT
Summed up:
as §1

A further test has as its target USP9X (UniProt Q93008). The procedure, abridged:
as §1

The target in the next test is UniProt O00487. The procedure, abridged:
as §1

A number with no mark means an inactive call.

Chain of UniProt O00487 (O00487 whole entry): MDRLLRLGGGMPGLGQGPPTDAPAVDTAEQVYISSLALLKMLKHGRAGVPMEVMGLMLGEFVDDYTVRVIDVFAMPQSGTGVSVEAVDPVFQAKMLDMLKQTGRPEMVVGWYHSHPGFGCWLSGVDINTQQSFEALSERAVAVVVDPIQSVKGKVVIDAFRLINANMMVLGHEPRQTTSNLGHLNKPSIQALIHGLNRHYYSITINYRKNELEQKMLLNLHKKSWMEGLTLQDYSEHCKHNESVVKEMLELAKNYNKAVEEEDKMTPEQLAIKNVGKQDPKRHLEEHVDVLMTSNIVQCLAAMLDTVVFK
Chain of USP9X (Q93008 whole entry): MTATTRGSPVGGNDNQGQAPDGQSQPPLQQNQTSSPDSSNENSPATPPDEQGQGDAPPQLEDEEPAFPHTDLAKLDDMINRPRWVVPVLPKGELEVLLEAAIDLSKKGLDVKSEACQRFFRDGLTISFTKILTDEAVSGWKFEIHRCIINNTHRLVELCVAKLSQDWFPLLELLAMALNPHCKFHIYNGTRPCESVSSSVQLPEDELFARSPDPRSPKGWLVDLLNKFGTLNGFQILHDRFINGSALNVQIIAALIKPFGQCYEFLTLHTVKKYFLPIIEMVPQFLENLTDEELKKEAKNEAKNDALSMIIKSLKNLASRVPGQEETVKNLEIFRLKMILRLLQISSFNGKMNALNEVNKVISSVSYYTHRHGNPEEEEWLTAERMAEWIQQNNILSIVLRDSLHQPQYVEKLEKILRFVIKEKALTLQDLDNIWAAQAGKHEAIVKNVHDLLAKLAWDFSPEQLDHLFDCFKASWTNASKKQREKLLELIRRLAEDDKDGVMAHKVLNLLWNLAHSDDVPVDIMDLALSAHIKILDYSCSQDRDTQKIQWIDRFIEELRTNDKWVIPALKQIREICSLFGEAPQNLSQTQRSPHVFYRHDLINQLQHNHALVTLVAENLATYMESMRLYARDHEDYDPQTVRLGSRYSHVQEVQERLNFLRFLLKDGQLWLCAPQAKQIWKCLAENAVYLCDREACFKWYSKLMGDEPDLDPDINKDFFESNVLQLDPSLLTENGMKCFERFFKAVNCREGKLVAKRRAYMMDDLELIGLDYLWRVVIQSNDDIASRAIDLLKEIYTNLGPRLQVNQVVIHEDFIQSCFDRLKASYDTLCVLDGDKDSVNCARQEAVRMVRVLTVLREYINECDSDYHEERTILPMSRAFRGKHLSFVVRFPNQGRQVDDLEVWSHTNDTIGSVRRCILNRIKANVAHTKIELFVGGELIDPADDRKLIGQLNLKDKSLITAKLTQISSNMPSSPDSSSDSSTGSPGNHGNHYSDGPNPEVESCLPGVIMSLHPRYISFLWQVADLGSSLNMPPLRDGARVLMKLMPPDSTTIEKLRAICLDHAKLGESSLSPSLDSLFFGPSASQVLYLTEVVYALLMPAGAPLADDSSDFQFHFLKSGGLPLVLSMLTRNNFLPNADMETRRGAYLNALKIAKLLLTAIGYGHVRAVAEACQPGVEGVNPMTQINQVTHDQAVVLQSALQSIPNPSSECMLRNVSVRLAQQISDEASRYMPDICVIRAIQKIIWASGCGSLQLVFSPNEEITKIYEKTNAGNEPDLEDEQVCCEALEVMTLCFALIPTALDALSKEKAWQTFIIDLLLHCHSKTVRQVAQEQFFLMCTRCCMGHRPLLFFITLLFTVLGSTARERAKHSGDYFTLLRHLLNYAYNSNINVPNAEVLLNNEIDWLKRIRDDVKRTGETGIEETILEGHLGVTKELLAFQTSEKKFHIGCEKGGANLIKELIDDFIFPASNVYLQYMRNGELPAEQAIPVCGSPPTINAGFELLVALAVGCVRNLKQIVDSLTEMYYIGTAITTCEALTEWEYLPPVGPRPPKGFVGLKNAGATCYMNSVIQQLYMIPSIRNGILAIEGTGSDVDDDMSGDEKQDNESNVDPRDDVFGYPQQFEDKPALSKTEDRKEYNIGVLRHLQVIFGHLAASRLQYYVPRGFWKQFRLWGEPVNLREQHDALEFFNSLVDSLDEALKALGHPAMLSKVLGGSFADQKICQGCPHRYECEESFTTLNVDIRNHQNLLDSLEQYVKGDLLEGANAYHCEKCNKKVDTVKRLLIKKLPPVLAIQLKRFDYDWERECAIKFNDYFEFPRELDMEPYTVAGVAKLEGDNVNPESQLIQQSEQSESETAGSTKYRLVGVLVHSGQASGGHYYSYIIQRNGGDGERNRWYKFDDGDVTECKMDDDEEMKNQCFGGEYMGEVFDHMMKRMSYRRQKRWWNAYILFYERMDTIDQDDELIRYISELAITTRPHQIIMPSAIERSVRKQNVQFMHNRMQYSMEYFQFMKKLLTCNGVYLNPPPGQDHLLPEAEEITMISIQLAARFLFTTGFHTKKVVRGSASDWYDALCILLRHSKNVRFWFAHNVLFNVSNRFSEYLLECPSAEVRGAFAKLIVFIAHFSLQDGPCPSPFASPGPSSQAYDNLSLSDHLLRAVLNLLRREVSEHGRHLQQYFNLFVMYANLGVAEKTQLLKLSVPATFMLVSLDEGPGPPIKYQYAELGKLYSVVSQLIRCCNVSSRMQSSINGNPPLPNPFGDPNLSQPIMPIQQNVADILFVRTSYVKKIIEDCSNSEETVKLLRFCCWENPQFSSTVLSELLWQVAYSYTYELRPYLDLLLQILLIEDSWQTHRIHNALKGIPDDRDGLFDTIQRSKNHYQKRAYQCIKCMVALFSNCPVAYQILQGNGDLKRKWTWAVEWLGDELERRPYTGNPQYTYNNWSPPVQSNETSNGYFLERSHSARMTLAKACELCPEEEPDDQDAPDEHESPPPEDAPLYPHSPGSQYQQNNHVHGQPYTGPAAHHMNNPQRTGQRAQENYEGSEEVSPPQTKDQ
Chain of USP46 (P62068 whole entry): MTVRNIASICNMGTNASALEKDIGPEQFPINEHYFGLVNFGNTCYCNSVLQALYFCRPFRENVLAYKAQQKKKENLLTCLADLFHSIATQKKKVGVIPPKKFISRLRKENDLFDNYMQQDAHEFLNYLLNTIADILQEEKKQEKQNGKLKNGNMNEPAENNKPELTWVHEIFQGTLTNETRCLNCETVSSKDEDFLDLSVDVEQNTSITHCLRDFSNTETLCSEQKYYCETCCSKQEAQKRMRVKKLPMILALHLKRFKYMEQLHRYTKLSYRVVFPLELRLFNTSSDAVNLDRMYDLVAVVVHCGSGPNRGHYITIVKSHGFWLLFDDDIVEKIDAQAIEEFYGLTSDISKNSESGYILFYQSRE

`O=C(CCl)N(C1CCCC1)C1CCS(=O)(=O)C1` (stereo not given): the “log2 ratio of Biotin-Ahx-Ub-VS probe labelling” value was 0.228 with USP42; -0.0761 with USP46; -0.442 with USP47; -1.18 (active) with USP48; 0.124 with USP5; -0.384 with USP54. Also, the “log2 ratio of Biotin-Ahx-Ub-VS probe labelling” value is -0.798 in the test with USP7, 0.0542 in the test with USP8, -0.0338 with USP9X and -0.119 with UniProt O00487.
